# Screening data from PubChem.
# Compounds with a hit are over-represented: about 7.3% of the library has one in this group of screens.
# AmpC detergent: inhibitors of E. coli AmpC beta-lactamase with detergent | 370,000 compounds, 0.041% hits | AmpC hydrolysis of nitrocefin, absorbance 480 nm, 0.01% Triton | Potency, µM (titrated, usually from 114 µM), inactives show at the highest dose activity change, negative = inhibition, usual class: inhibitors | P00811;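 further: potency means the concentration at half of the fitted maximal effect; 0% = no-compound wells and -100% = no-enzyme wells; nearly all actives have a fitted effect of over 25% in size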
# Target sequence (P00811 whole entry, looked up): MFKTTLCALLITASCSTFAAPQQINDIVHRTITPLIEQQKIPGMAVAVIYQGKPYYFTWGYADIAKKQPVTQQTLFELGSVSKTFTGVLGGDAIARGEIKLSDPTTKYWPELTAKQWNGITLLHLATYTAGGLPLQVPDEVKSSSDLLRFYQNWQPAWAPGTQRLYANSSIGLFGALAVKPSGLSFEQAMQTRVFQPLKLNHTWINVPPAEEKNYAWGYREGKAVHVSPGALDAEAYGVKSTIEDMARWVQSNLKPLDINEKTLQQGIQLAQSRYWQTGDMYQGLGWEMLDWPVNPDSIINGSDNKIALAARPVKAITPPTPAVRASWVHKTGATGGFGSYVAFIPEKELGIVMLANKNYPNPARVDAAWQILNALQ
#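 20 mM phosphate pH 7.0 + 0.01% (detergent screen) or 0.0001% Triton X-100; 5.3 nM AmpC reagent; cpd preinc 15 min RT; nitrocefin (800 uM stock) to start; A480 q20 s × 4 min; Activity was normalised to no-enzyme and no-compound control wells.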
# AmpC inh no detg: AmpC beta-lactamase inhibition without detergent. AID 485341. Potency, µM (top dose mostly 57.1 µM), without a hit: top-dose activity change, negative = inhibition, most hits filed as inhibitors. P00811. AmpC nitrocefin hydrolysis, absorbance 480 nm, 0.0001% Triton. 330,000 compounds, 0.52% hits;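 further: potency means the concentration at half of the fitted maximal effect; plate controls were no compound for no effect and no enzyme for full effect; nearly all actives have a fitted effect of over 20% in size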
#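 AmpC (5.3 nM in the dispensed reagent) in 20 mM phosphate pH 7.0 with 0.01% (detergent screen) or 0.0001% Triton X-100 was preincubated with compounds for 15 min at room temperature. Nitrocefin was then added from an 800 uM solution, and hydrolysis was followed at 480 nm.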
# FMDV inh: antivirals against foot and mouth disease virus | AID 1159524 | FMDV antiviral cell-based qHTS | 410,000 compounds, 1.2% hits | Potency, µM (doses to about 57.9 µM), inactives show top-dose activity change, negative = inhibition, usual class: inhibitors; calls by dose curve; tested in HEK293T cells; further: read-out not given here; potency means the concentration at half of the fitted maximal effect; nearly all actives have a fitted effect of over 45% in size
# HCV inhibitor: blocks hepatitis C virus; Huh7.5.1 HCVcc-Cre infection, luciferase reporter, 44 h; Potency, µM (series often up to 41.8 µM), inactives show top-dose activity change, negative = inhibition, most hits filed as inhibitors; 340,000 compounds, 3.4% hits; AID 651820; further: potency means the concentration at half of the fitted maximal effect
#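 After 44 h co-culture of compound, cells and HCVcc-Cre (~0.5 moi), substrate is added for 15 min at room temperature and luciferase measured over 15 sec. Cells were seeded at 1,000/well and pre-cultured 4 h.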
# HCMV antiviral: blocks human cytomegalovirus replication. HFF cells, HCMV-luciferase reporter, 72 h; hits give low values. activity change, negative = inhibition, % at 57.5 µM. 410,000 compounds, 4.5% hits. AID 1259415; in the data active means activity change below about -60%; inconclusive means no clear call, values can overlap the other calls; inactive means above about -39%
#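 HFF cells seeded 16 h at 37C, treated with compounds, infected with luciferase-reporter HCMV at MOI 1 PFU/cell; luciferase read at 72 h post infection, normalized to buffer-only and Salinomycin controls.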
# * hit, by the source's call; ? = inconclusive; · = not tested or not shown. Unless noted, the call rests on the fitted dose curve; in most records, active means well fitted curve in the direction sought with a large enough effect; inconclusive means small, poorly fitted or top-dose-only effect, or another doubt; inactive means no such curve, though single readings can be large; an effect the other way counts as inactive or inconclusive. Unless noted, on the % scale 0 is the no-effect control and ±100 the full control effect.
SMILES,AmpC detergent,AmpC inh no detg,FMDV inh,HCV inhibitor,HCMV antiviral
Cc1ccc(-c2nn3c(C)nnc3s2)cc1NCc1c(F)cccc1Cl,-13%,-7%,·,?,-76*
Cc1ccc(Nc2nc(NCc3ccco3)c3ccccc3n2)cc1,1%,-30%,-42%,3.5µM*,-82*
CCCCCCOc1ccc(CN2CCN(CC)CC2)cc1,?,26%,-6%,?,-75*
CN(C)S(=O)(=O)N1CCc2ccc(NC(=O)c3ccc(C(F)(F)F)cc3)cc2C1,?,14%,?,7.9µM*,?
CCc1nc2cccnc2n1-c1ccc(CC(=O)O)cc1,-1%,-8%,-1%,-4%,-8
CCOC(=O)C(NCc1ccccc1NC(=O)OC(C)(C)C)c1nnnn1Cc1ccccc1 (stereo not drawn),·,·,·,·,24
Cc1ccc(C)c(N2CCN(C(=O)CC3Sc4ccccc4NC3=O)CC2)c1 (stereo not drawn),8%,-12%,?,10µM*,-26
CCc1cccc(C)c1NS(=O)(=O)Cc1ccccc1,-12%,-31%,-20%,22%,12
CCC1(c2ccccc2)CN(C)C1=O (stereo not drawn),·,·,-22%,·,-79*
NC1=NC(=O)C(Cc2cc(Cl)ccc2Cl)S1 (stereo not drawn),6%,-29%,-2%,11%,-13
O=C(Nc1ccc(S(=O)(=O)N2CCCCC2)cc1)C1CCCN(C(=O)c2ccc(Cl)cc2)C1 (stereo not drawn),4%,19%,?,-23%,-65*
Cc1ccccc1NC(=O)CSc1nc2ccccc2c2nc(CCn3cncc3C)nn12,?,4%,?,?,-19
Cc1cc(C)c(C)c(S(=O)(=O)N[C@@H](C)C(=O)OCC(=O)NC2CCCC(C)C2C)c1C (stereo partly drawn),·,158%,-5%,14%,-14
CN(C)c1oc(-c2ccccc2)nc1C#N,3%,-7%,24%,-18%,52
CCOC(=O)N1CCC(NC(=O)Cn2cc3c(n2)CCC(C)C3)CC1 (stereo not drawn),-5%,19%,-23%,-4%,-4
CN(C)c1ccc(-c2nc(NCc3cccnc3)c3ccccc3n2)cc1,·,·,36%,·,·
O=C(c1ccccc1[N+](=O)[O-])N1CCC[C@@H]1c1noc2ccccc12,·,·,·,·,-62*
COc1ccc(-c2cc3nc(-c4ccccc4)cc(N4CCCC(O)C4)n3n2)cc1 (stereo not drawn),0%,9%,-10%,6.3µM*,-30
COc1cccc(C(=O)Nc2cccc(C(=O)NC3=NN(c4c(Cl)cc(Cl)cc4Cl)C(=O)C3)c2)c1,-13%,18µM*,-4%,7%,-1
Cn1c(=O)n(C/C=C/c2ccccc2)c(=O)c2c1nc1n2CCCN1c1ccc(F)cc1,-6%,19%,?,11µM*,-30
Cc1ccc(CNC(=O)c2cccc(-n3cnc4cccnc43)c2)cc1,2%,·,2%,·,0
C[C@H](CO)N1C[C@H](C)[C@H](CN(C)C(=O)Nc2ccc(C(F)(F)F)cc2)Oc2ncc(-c3cccnc3)cc2C1=O,·,·,-3%,·,48
COc1ccc(-c2nc3cnc(Nc4cccc(OC(F)(F)F)c4)cc3n2C)cc1OC,·,·,·,·,7
CCCc1cc(C(=O)Nc2cccc(C(C)=O)c2)no1,3%,-7%,121%,-2%,69
COc1ccc(N(C)C(=O)Nc2ccc3nsnc3c2)cc1,-12%,-7%,0%,?,-32
SMILES,AmpC detergent,AmpC inh no detg,FMDV inh,HCV inhibitor,HCMV antiviral
CCn1nc(C)c(Br)c1C(=O)Sc1ccccc1Cl,0%,-22%,22µM*,10%,-5
CCc1ccc(N(CC(=O)Nc2ccc(NC(C)=O)cc2)S(=O)(=O)c2ccccc2)cc1,-6%,-8%,-1%,-21%,-61*
CC[n+]1c(-c2ccccc2)c2cc(N)ccc2c2ccc(N)cc21,·,·,40µM*,?,-100*
Cc1ccc(C)c(S(=O)(=O)N2CCCCC2CCNC(=O)C(=O)NCc2ccncc2)c1 (stereo not drawn),0%,5%,?,6%,?
COc1cc(/C=C2\SC(c3ccc(C)cc3)=NC2=O)cc(OC)c1O,7%,9%,17%,-2%,-75*
CCC(=O)c1cn(CC(=O)Nc2c(C)cccc2C)c2ccccc12,-2%,0%,-19%,-8%,11
O=C1N=c2ccccc2=C1c1[nH]c(=S)[nH]c1O,-2%,-40%,-9%,16%,50
Fc1ccc(COc2ccc(Br)cc2CNCc2ccncc2)cc1,1%,19%,?,10µM*,?
COc1ccc(-c2noc(CCC(=O)NCCCN3CCC(Cc4ccccc4)CC3)n2)cc1,?,195%,?,2.5µM*,?
COc1ccc(OC)c2sc(NC(=O)C3=COCCO3)nc12,2%,1%,-20%,11µM*,18
COc1ccc(C=C(C(C)=O)C(C)=O)cc1OC,?,-12%,28µM*,3%,25
COc1cnc(-c2ccccn2)nc1Sc1ccccc1,6%,60%,0%,6.3µM*,-100*
Cc1c(C(=O)NCCN2CCC(c3ccccc3)CC2)cnn1-c1nccc(-c2cccs2)n1,·,·,-10%,·,·
CC1(C)CC(N2CCN(c3ccccc3)CC2)=CC(=[N+]2CCCC2)C1,?,-1%,·,?,-98*
COc1ccc(-c2c[n+]3c(n2-c2ccccc2)CCCCC3)cc1,-8%,-7%,?,4%,-96*
Cc1c(C(=O)N2CCC(Cc3ccccc3)CC2)sc2ncnc(NCc3ccccn3)c12,·,·,-29%,·,·
O=C(/C=C/c1cccnc1)c1ccc(F)c(F)c1,-5%,-17%,0%,1%,67
COC(=O)C1=C(C)N(c2ccc(Cl)cc2)/C(=C/c2ccc(O)cc2)C1=O,-14%,-26%,25µM*,?,-20
CC(C)(C)c1ccccc1NC(=O)c1cnn2c(C(F)F)cc(-c3ccccc3)nc12,23%,·,0%,·,?
CCOc1cc(C(=O)Nc2cc(C)ccc2C)ccc1OCC(=O)N1CCCCC1,2%,44%,0%,-18%,-71*
COc1ccc(Cl)cc1NC(=O)CSC1=NN2CCCC(=O)N=C2S1,?,0%,?,?,-71*
Cc1cc2c(n1-c1ccc(C(=O)NCC(C)c3ccccc3)cc1)CCCC2 (stereo not drawn),19%,·,18%,·,-61*
CN[C@H]1CCc2cc(OC)c(OC)c(OC)c2-c2ccc(N(C)CC(OC)OC)c(=O)cc21,-11%,59%,-10%,1%,-74*
